Experimental data from PubChem BioAssay (EPA / NIEHS).
Inconclusive results are not listed. Active and inactive are the calls of the source. How the source made its calls: active means hit-call score of the fitted dose curve at least 0.9, where 1 is the maximum; inconclusive means response in the unintended direction; inactive means score below 0.9.

What was measured:
[1] = molecular target: human Phosphoinositide 3-kinase alpha (PI3Ka), PIK3CA (gene 5290) (UniProt P42336); assay: NVS_ENZ_hPI3Ka: NovaScreen (NVS) Enzymatic Assay for human Phosphoinositide 3-kinase alpha (PI3Ka) (AID 2283196)
Outline: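 Chemicals were first screened at 25 uM in duplicate, then hits were run as concentration series up to 50 uM. Enzyme activity was measured by fluorescence after mobility-shift separation, with loss of signal relative to DMSO taken as activity.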

[2] = molecular target: human Neurokinin, NK2 Receptor, TACR2 (gene 6865) (UniProt P21452); assay: NVS_GPCR_hNK2: NovaScreen (NVS) G Protein-Coupled Receptor Assay for human Neurokinin, NK2 Receptor (AID 2283278);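 further: actives reduce bound radioligand signal relative to DMSO baseline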
Outline: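 Filter-based scintillation counting measured radioligand bound to receptor extracted from CHO cells, 4 hours after compound addition. Chemicals screened first at 25 uM in duplicate, with actives retested in concentration series relative to DMSO.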

[3] = molecular target: Sodium channel protein type 1 subunit alpha (Rattus norvegicus) (UniProt P04774); assay: NVS_IC_rNaCh_site2: NovaScreen (NVS) Ion Channel Assay for rat Sodium Channel, Site 2 (NaCh) (AID 2283322);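 further: hit means loss of radioligand binding signal relative to DMSO so AC50 marks displacement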
Outline: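 Initial duplicate single-point testing at 25 uM, followed by concentration-response runs for actives. Binding of radioligand to rat forebrain membranes quantified after 1 h via filter-based radiodetection.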

[4] = molecular target: rat Neonicotinoid receptor (NNR), Chrna7 (gene 25302) (UniProt Q05941); assay: NVS_LGIC_rNNR_BungSens: NovaScreen (NVS) Ligand-Gated Ion Channel Assay for rat Neonicotinoid receptor (NNR) (AID 2283315)
Outline: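 Rat cortical membrane preparation incubated 2.5 h with tritiated or iodinated radioligand and test chemical. Bound radioactivity was filtered and counted by scintillation, and displacement was analysed against DMSO.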

[5] = molecular target: human Vascular Endothelial Growth Factor Receptor 1 (VEGFR1), FLT1 (gene 2321) (UniProt P17948); assay: NVS_ENZ_hVEGFR1: NovaScreen (NVS) Enzymatic Assay for human Vascular Endothelial Growth Factor Receptor 1 (VEGFR1) (AID 2283226)
Outline: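 Kinase activity of recombinant human VEGFR1 was read by fluorescence after electrophoretic separation of product from substrate, 1 h post-dosing; initial duplicate single-point testing at 25 uM, followed by concentration-series follow-up, with DMSO as baseline.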

[6] = molecular target: human Vascular Endothelial Growth Factor Receptor 3 (VEGFR3), FLT4 (gene 2324) (UniProt P35916); assay: NVS_ENZ_hVEGFR3: NovaScreen (NVS) Enzymatic Assay for human Vascular Endothelial Growth Factor Receptor 3 (VEGFR3) (AID 2283229)
Outline: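 Chemicals first run in duplicate at 25 uM, with actives re-tested in concentration series to a top of 50 uM. Recombinant VEGFR3 activity measured after 1 h via fluorescence with mobility-shift product separation; inhibition fitted relative to DMSO.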

[7] = molecular target: human Vascular Endothelial Growth Factor Receptor 2 (VEGFR2), KDR (gene 3791) (UniProt P35968); assay: NVS_ENZ_hVEGFR2: NovaScreen (NVS) Enzymatic Assay for human Vascular Endothelial Growth Factor Receptor 2 (VEGFR2) (AID 2283230)
Outline: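 Cell-free recombinant VEGFR2 kinase, fluorescent substrate with electrophoretic mobility-shift separation; read 1 h after dosing. Screened at 25 uM in duplicate, hits to concentration-response up to 50 uM; loss-of-signal versus DMSO.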

[8] = molecular target: sheep Cyclooxygenase-1 (Cox1), PTGS1 (gene 443551) (UniProt P05979); assay: NVS_ENZ_oCOX1: NovaScreen (NVS) Enzymatic Assay for sheep Cyclooxygenase-1 (Cox1) (AID 2283239);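 further: actives reduce cyclooxygenase activity so potencies are for inhibitors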
Outline: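 Tested in duplicate at 25 uM, then in concentration series if active, against seminal vesicle extract from sheep. Enzyme activity was measured colorimetrically at 0.66 hour and normalised to DMSO.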

[9] = molecular target: human Opioid Receptor Mu (Opiate Mu), OPRM1 (gene 4988) (UniProt P35372); assay: NVS_GPCR_hOpiate_mu: NovaScreen (NVS) G Protein-Coupled Receptor Assay for human Opioid Receptor Mu (Opiate Mu) (AID 2283290);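 further: hits lower bound tracer signal versus DMSO meaning displacement of the ligand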
Outline: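 CHO-derived receptor protein, cell-free; radioligand displacement, filtration + scintillation counting, read at 2.5 h. DMSO = negative control/baseline. Primary: 25 uM single conc, duplicate; secondary: concentration series.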

[10] = molecular target: human Thromboxane A2 Receptor (TXA2), TBXA2R (gene 6915) (UniProt P21731); assay: NVS_GPCR_hTXA2: NovaScreen (NVS) G Protein-Coupled Receptor Assay for human Thromboxane A2 Receptor (TXA2) (AID 2283282);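 further: actives reduce bound radioligand signal relative to DMSO baseline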
Outline: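 Screening ran at 25 uM in duplicate, with concentration series for confirmed actives. Each test measures radioligand binding to human platelet protein after 1 h, cell-free, using filter-based scintillation detection of signal loss relative to DMSO.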

[11] = molecular target: human Adenosine A2a Receptor (AdoRA2a), ADORA2A (gene 135) (UniProt P29274); assay: NVS_GPCR_hAdoRA2a: NovaScreen (NVS) G Protein-Coupled Receptor Assay for human Adenosine A2a Receptor (AdoRA2a) (AID 2283256)
Outline: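 HEK293-derived receptor preparation, radioligand displacement, 1.5 h, filtration + scintillation read. Loss of bound signal scored vs DMSO. Single-point 25 uM in duplicate first, then concentration-response for actives.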

[12] = molecular target: D(1A) dopamine receptor (Homo sapiens) (UniProt P21728); assay: NVS_GPCR_hDRD1: NovaScreen (NVS) G Protein-Coupled Receptor Assay for human Dopamine Receptor D1 (DRD1) (AID 2283269)
Outline: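 HEK293-derived receptor preparation; radioligand competitive displacement; 1 h; filtration + scintillation counting. DMSO = negative control/baseline. Primary: 25 uM, duplicate; secondary: concentration–response for actives.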

[13] = molecular target: human Sirtuin 3 (SIRT3), SIRT3 (gene 23410) (UniProt Q9NTG7); assay: NVS_ENZ_hSIRT3: NovaScreen (NVS) Enzymatic Assay for human Sirtuin 3 (SIRT3) (AID 2283222)
Outline: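 Cell-free enzyme assay with recombinant protein and fluorescent substrate, product separated by electrophoretic mobility shift; read 1 hour after dosing. Screened in duplicate at 25 uM, then singleton concentration-response up to 50 uM; loss of signal versus DMSO.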

Sequence of human Phosphoinositide 3-kinase alpha (PI3Ka), PIK3CA (gene 5290) (P42336 whole entry, looked up): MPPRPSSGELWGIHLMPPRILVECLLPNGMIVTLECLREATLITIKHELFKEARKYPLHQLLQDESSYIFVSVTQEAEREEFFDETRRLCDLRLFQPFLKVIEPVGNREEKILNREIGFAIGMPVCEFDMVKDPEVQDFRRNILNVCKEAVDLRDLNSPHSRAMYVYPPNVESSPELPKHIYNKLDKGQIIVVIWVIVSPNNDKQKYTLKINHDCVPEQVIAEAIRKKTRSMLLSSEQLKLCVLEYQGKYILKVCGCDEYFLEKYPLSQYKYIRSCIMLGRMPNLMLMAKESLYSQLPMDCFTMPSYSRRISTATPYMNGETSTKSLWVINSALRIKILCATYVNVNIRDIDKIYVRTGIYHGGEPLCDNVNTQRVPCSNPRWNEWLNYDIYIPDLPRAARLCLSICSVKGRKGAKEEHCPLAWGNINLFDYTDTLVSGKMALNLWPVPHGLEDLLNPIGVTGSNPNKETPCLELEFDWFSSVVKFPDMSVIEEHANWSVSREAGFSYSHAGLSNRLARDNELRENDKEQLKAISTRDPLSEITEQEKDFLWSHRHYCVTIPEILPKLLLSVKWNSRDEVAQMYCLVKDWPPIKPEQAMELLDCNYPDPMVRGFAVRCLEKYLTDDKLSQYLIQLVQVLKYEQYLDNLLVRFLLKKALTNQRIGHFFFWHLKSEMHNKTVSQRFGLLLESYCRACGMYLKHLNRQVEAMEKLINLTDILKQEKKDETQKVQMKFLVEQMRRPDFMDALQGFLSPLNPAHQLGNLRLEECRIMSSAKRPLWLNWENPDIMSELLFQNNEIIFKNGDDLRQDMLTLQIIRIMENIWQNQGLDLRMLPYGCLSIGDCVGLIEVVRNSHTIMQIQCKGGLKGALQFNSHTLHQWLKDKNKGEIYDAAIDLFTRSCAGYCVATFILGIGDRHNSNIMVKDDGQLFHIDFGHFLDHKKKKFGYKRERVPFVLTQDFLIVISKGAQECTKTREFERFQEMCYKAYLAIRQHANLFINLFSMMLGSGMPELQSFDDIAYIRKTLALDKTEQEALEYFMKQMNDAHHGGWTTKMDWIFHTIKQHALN
Sequence of sheep Cyclooxygenase-1 (Cox1), PTGS1 (gene 443551) (P05979 whole entry, looked up): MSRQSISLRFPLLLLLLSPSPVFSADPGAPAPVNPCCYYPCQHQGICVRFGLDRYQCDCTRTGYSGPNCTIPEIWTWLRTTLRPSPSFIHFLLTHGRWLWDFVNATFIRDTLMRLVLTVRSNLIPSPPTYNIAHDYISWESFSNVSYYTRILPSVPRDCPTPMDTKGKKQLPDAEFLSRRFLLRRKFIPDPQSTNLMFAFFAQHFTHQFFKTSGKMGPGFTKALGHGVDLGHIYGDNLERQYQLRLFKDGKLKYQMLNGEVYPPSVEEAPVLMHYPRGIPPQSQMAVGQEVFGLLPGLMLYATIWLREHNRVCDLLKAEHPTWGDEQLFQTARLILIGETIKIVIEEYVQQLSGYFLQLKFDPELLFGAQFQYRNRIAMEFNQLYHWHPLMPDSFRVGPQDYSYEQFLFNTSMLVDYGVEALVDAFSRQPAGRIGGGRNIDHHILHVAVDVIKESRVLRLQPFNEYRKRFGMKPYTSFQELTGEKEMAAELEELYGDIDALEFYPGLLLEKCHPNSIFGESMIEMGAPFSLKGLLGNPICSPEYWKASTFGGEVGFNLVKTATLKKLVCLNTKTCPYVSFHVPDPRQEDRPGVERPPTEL
Sequence of D(1A) dopamine receptor (Homo sapiens) (P21728 whole entry, looked up): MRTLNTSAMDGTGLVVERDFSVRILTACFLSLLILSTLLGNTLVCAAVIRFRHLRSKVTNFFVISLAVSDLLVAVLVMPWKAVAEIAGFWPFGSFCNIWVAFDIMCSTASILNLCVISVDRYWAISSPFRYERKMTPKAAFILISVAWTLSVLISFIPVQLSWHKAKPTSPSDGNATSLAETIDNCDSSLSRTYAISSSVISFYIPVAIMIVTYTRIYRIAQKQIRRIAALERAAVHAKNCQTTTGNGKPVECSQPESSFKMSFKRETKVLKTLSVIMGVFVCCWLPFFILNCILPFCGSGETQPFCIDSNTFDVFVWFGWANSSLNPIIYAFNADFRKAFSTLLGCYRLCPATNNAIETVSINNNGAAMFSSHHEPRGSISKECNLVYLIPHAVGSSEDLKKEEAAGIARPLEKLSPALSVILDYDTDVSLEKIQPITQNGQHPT
Sequence of human Neurokinin, NK2 Receptor, TACR2 (gene 6865) (P21452 whole entry, looked up): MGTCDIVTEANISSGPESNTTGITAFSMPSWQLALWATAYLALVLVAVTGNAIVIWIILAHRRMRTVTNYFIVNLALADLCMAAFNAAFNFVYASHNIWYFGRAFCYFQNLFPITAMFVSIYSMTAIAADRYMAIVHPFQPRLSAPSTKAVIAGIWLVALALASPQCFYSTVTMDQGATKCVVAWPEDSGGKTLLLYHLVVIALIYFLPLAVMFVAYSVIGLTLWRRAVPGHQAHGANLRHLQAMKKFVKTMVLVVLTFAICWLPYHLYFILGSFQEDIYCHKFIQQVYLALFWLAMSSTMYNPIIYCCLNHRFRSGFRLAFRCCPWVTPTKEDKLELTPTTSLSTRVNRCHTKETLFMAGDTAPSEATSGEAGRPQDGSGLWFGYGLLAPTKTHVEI
Sequence of human Opioid Receptor Mu (Opiate Mu), OPRM1 (gene 4988) (P35372 whole entry, looked up): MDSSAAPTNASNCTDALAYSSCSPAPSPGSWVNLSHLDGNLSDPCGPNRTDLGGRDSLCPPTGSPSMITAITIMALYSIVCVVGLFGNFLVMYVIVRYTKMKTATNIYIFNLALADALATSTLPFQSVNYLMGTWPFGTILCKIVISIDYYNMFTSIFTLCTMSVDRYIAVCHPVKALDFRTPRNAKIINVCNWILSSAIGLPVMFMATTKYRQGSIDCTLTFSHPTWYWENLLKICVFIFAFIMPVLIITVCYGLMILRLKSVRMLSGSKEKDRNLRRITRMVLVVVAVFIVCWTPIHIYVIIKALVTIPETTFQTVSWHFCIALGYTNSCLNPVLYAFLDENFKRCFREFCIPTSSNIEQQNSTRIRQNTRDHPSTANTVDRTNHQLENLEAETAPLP
Sequence of human Thromboxane A2 Receptor (TXA2), TBXA2R (gene 6915) (P21731 whole entry, looked up): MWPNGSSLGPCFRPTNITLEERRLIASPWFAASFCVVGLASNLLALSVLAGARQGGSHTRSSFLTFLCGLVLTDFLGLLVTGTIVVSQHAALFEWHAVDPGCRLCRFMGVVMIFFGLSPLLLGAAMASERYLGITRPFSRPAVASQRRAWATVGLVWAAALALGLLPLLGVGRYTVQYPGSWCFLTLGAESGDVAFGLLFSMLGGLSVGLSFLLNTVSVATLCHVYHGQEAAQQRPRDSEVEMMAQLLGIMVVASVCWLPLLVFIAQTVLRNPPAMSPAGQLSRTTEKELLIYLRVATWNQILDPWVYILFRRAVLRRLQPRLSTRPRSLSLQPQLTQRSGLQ
Sequence of rat Neonicotinoid receptor (NNR), Chrna7 (gene 25302) (Q05941 whole entry, looked up): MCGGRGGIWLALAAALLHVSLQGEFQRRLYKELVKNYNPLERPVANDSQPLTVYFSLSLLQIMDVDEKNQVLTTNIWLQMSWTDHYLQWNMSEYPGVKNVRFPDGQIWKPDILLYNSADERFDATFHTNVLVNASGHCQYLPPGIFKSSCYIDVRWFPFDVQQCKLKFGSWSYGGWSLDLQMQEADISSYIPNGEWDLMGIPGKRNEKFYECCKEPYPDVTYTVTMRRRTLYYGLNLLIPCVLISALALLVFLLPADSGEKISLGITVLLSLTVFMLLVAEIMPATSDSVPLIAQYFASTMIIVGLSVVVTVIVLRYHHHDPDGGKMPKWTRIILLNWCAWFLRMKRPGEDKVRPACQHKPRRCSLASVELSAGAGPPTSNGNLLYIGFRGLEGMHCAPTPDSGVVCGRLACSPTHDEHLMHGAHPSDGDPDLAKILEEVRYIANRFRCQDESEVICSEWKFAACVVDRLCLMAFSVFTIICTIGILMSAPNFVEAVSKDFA
Sequence of human Adenosine A2a Receptor (AdoRA2a), ADORA2A (gene 135) (P29274 whole entry, looked up): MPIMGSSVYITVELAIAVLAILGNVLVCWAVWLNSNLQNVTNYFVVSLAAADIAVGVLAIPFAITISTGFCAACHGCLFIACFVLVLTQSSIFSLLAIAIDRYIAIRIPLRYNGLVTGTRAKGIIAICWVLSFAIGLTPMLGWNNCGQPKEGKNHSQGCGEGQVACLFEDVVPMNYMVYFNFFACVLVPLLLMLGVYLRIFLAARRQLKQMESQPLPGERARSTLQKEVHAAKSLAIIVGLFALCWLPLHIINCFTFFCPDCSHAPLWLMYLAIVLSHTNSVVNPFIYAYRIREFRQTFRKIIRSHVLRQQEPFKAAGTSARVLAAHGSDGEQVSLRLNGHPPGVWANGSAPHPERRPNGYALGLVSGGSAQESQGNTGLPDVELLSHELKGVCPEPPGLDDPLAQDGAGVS
Sequence of human Sirtuin 3 (SIRT3), SIRT3 (gene 23410) (Q9NTG7 whole entry, looked up): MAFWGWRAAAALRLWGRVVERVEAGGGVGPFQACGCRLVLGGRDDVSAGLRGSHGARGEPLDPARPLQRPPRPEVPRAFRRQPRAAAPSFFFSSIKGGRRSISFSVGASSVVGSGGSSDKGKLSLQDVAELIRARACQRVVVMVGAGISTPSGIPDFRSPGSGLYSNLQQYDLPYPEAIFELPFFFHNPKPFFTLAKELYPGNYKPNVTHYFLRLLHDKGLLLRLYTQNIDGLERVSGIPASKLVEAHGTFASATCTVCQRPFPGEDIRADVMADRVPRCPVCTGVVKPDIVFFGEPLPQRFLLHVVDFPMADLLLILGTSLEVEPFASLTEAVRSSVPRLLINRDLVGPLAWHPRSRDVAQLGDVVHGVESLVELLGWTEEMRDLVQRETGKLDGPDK

CC(C)(C)CC(C)(C)c1ccc(OCCOCC[N+](C)(C)Cc2ccccc2)cc1
AC50 [1]: 9.05 µM (active)
AC50 [2]: 4.14 µM (active)
outcome [3]: inactive

C=CC(C)C#N (stereo unspecified)
outcome [4]: inactive

[O-]n1ccccc1=S.[O-]n1ccccc1=S.[Zn+2]
outcome [5]: inactive
outcome [6]: inactive
outcome [7]: inactive
AC50 [8]: 5.57 µM (active)
AC50 [2]: 9.86 µM (active)
AC50 [9]: 0.104 µM (active)

Cc1cc(CCC(=O)OCCOCCOCCOC(=O)CCc2cc(C)c(O)c(C(C)(C)C)c2)cc(C(C)(C)C)c1O
AC50 [10]: 0.23 µM (active)

CC(=O)C1(C)CC2=C(CCCC2(C)C)CC1C (stereo unspecified)
outcome [8]: inactive

CCCCCCCCCCCCCCCC(=O)OC/C=C(C)/C=C/C=C(C)/C=C/C1=C(C)CCCC1(C)C
AC50 [8]: 42.8 µM (active)
outcome [11]: inactive
AC50 [12]: 34.7 µM (active)
outcome [9]: inactive
outcome [3]: inactive

COC(C)(C)CC(C)=O
outcome [1]: inactive

COc1cc(Cl)c(OC)cc1N
outcome [1]: inactive
AC50 [8]: 25 µM (active)

CC1(C)C2=CCCC(C)(C)[C@]23CC[C@H]1C3
AC50 [8]: 16.4 µM (active)

CCOC(=O)CN
outcome [12]: inactive

CS(=O)(=O)OCCCCOS(C)(=O)=O
outcome [13]: inactive
outcome [8]: inactive
outcome [3]: inactive

CC(=O)c1c(C)c([N+](=O)[O-])c(C(C)(C)C)c([N+](=O)[O-])c1C
outcome [1]: inactive
